Source: PubChem BioAssay
HT1080-NT tox: qHTS for induction of synthetic lethality in tumor cells producing 2HG: qHTS for the HT-1080-NT fibrosarcoma cell line; 1.6% of 360,000 active; HT-1080-NT fibrosarcoma viability, CellTiter-Glo ATP luminescence, 48 h; Potency, µM (highest dose often 46.1 µM), most hits filed as cytotoxic;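 note: NT is the 2HG producing partner of a matched IDH1 knockdown line; nearly all actives have a fitted effect of over 55% in size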
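HT-1080-NT; 750 cells/well; 5% FBS RPMI; 48 h compound, 37 degrees C; CellTiter-Glo luminescence; curve fitting and curve-class assignment.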
TDP1 cell CPT: qHTS for Inhibitors of human tyrosyl-DNA phosphodiesterase 1 (TDP1): qHTS in cells in presence of CPT | chicken DT40 Tdp1-/-;hTDP1 cells + 20 nM CPT, ATP luminescence, 48 h | Potency, µM (series often up to 46.2 µM), most hits filed as inhibitors | 12% of 420,000 active | AID 686979, 2013; note: nearly all actives have a fitted effect of over 55% in size
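Chicken DT40 Tdp1-/- cells stably complemented with human TDP1 were seeded at 400 cells/well in medium containing 20 nM camptothecin, exposed to pin-transferred compounds, and grown at 37 °C for at least 48 hr. Viability was read as ATP luminescence.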
TGFb inhibitor: qHTS for Inhibitors of TGF-b; 1.2% of 410,000 active; HepG2 CAGA-GFP TGF-b/SMAD3 reporter, GFP fluorescence, 18 h; TGF-beta stimulated, 500 pg/mL final; Potency, µM (highest dose often 46.1 µM), most hits filed as inhibitors; AID 588855, 2011; note: nearly all actives have a fitted effect of over 65% in size
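HEPG2 CAGA-GFP, 1000 cells/well; 2 h settle, 37 C; cpd via pin tool; TGF-b 500 pg/mL final; 18 h, 37 C; GFP imaging ex488/em500-530; %Activity normalised to -TGF-b and +DMSO controls; CRC fit, curve class.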
HT1080 IDH1KD tx: qHTS for induction of synthetic lethality in tumor cells producing 2HG: qHTS for the HT-1080-IDH1KD cell line; HT-1080 IDH1 knockdown viability, ATP luminescence, 48 h; Potency, µM (top dose mostly 46.1 µM), hits mostly cytotoxic; AID 686971, 2013; 2% of 360,000 active
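Luminescent ATP read-out (CellTiter-Glo, 10 min at room temperature) after 48 h compound exposure at 37 °C gave viability of IDH1-knockdown HT-1080 cells. Activity was normalised to DMSO and cell-free wells, then fitted as concentration-response curves.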
DT40 TDP1 no CPT: qHTS for Inhibitors of human tyrosyl-DNA phosphodiesterase 1 (TDP1): qHTS in cells in absence of CPT; AID 686978, 2013; Potency, µM (titrated, usually from 46.2 µM), actives largely listed as inhibitors; DT40 Tdp1-/- hTDP1 cells, no CPT, ATP luminescence, 48 h; 15% of 420,000 active; note: nearly all actives have a fitted effect of over 55% in size
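Growth kinetics read by CellTiter-Glo luminescence after ≥48 hr at 37 °C. Cells: DT40 Tdp1-/- stably carrying human TDP1, 400 per well, compound exposure in the absence of CPT (DMSO vehicle).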
HepG2 viability: qHTS for Inhibitors of TGF-b: Cytotox Counterscreen; 0.76% of 410,000 active; AID 588856, 2011; HepG2 CAGA-GFP viability, ATP luminescence, 18 h; Potency, µM (series often up to 46.1 µM), usual class: cytotoxic
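HepG2 CAGA-GFP cells (1000/well, DMEM with 1% FBS) received compound, then TGF-beta at 500 pg/mL final, and were incubated 18 hours at 37 degrees C. Viability was read by CellTiter-Glo luminescence. Media-only wells were set as complete cell-killing and DMSO as no toxicity.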
Large screens that a line does not name were inactive. Only some compounds are listed: those with a hit (about 17% of all), similar ones and a draw of the others. Calls come from the whole dose curve; as a rule, active = well fitted curve in the direction sought with a large enough effect; inconclusive = small, poorly fitted or top-dose-only effect, or another doubt; inactive = no such curve, though single readings can be large; an effect the other way counts as inactive or inconclusive.

CCc1nc2ccc(C(=O)Nc3cccc(NS(C)(=O)=O)c3)cn2c1N(C)C(=O)c1cccc(OC)c1	none
CC(=O)Oc1cccc(N2C(=O)c3ccc(C(=O)O)cc3C2=O)c1	TGFb inhibitor inconclusive
Cc1ccc(-c2ccc(CN3C(C)C(=O)N(Cc4cn(CCC5OCCO5)nn4)CCS3(=O)=O)cc2)cc1 (configuration not stated)	TDP1 cell CPT 16µM, DT40 TDP1 no CPT inconclusive
O=C(Nc1nc2c(F)cccc2s1)c1ccc(S(=O)(=O)N2CCOCC2)cc1	TDP1 cell CPT inconclusive (no result: HT1080-NT tox, HT1080 IDH1KD tx)
CCN(c1ccccc1)S(=O)(=O)c1ccc(NCC2COc3ccccc3O2)nc1 (configuration not stated)	TDP1 cell CPT 26µM, TGFb inhibitor inconclusive, HT1080 IDH1KD tx inconclusive, DT40 TDP1 no CPT inconclusive
CC(=NNC(=O)c1ccncc1)c1cc(Cl)ccc1Cl	none
COC(=O)C1=C2SCC(=O)N2C(N)=C(C#N)C1	none
O=C(NCc1cccc(Br)c1)C1CC(c2ccccc2C(F)(F)F)=NO1 (configuration not stated)	HT1080-NT tox inconclusive, TDP1 cell CPT inconclusive, HT1080 IDH1KD tx inconclusive, DT40 TDP1 no CPT 18µM
CC(=O)N/C(=C\c1ccccc1)C(=O)OCC(=O)Nc1ccc(C)c(S(=O)(=O)N(C)C)c1	TGFb inhibitor inconclusive
C[C@@H]1CN([C@@H](C)CO)C(=O)c2cc(C#CC3CCCCC3)cnc2O[C@@H]1CN(C)S(=O)(=O)c1ccc(F)cc1	TDP1 cell CPT 16µM, TGFb inhibitor inconclusive, DT40 TDP1 no CPT 15µM
C/C(=N\NC(=S)NC1CCCCC1)c1cccc(Br)c1	TDP1 cell CPT inconclusive, DT40 TDP1 no CPT 16µM
CCOC(=O)c1ccc(NC(=O)c2ccc3c(c2)C(=O)N(Cc2cccnc2)C3=O)cc1	none
CN(CC(=O)Nc1ccccc1C(F)(F)F)Cc1c(O)ccc2ccccc12	HT1080-NT tox inconclusive, TGFb inhibitor inconclusive
CC(C)N(C(=O)[C@H]1CC(CC(=O)NCC23CC4CC(CC(C4)C2)C3)C(=O)N2CCc3c([nH]c4ccccc34)[C@]12C)C(C)C (some centres not stated)	TDP1 cell CPT 13µM, DT40 TDP1 no CPT 23µM
Cc1ccc2nc(N(CCCN(C)C)C(=O)c3ccc(S(=O)(=O)N4CCc5ccccc5C4)cc3)sc2c1	HT1080-NT tox inconclusive, TDP1 cell CPT 5.2µM, TGFb inhibitor inconclusive, HT1080 IDH1KD tx 13µM, DT40 TDP1 no CPT 5.8µM
COCCN(C(=O)CSc1nnc(-c2cccs2)n1N)c1c(N)n(Cc2ccccc2)c(=O)[nH]c1=O	none
CCc1ccc(/C=C2\SC(=S)N(CCC(=O)N3CCN(C)CC3)C2=O)cc1	DT40 TDP1 no CPT inconclusive
O=C(COC(=O)CNC(=O)c1ccc(Cl)cc1Cl)Nc1ccc(N2CCOCC2)cc1	none
CCOc1ccc(CSC2=NCCN2)cc1Cl	HT1080-NT tox inconclusive, TDP1 cell CPT inconclusive, DT40 TDP1 no CPT 15µM
C#CCOCCOCCOCCNc1nc(N2CCOCC2)nc(N2CCN(C(=O)CCCCCCCCCCNC(=O)[C@@H]([C@H](C)O)n3cc(C)nn3)CC2)n1	TDP1 cell CPT inconclusive, DT40 TDP1 no CPT 16µM
